Measurements as given in PubChem BioAssay (NCATS).
Inconclusive results are not listed. Calls of active or inactive are those of the source. Calls come from the whole dose curve; as a rule, active = well fitted cell-killing curve with a large enough effect; inconclusive = small, poorly fitted or top-dose-only effect; inactive = flat fitted curve, though single readings scatter.

Test: Cell Viability - LYMP2-017 (AID 972); note: nearly all actives have a fitted effect of over 55% in size
Settings: LYMP2-017 lymphoblastoid cell viability; series mostly up to 92.2 µM; activity change, negative = cytotoxicity: at the top concentration
Excerpt: NIH Chemical Genomics Center [NCGC]
NIH Molecular Libraries Screening Centers Network [MLSCN]
National Institutes of Environmental Health Sciences [NIEHS]
National Toxicology Program [NTP]
We have developed a 1536-well cell-based assay for quantitative high throughput screening (qHTS) against a number of cell lines to determine in vitro cytotoxicity of small molecules. This particular assay uses a human lymphoblastoid cell line (LYMP2-017) purchased from Coriell Institute for Medical Research.
NCGC Assay Protocol Summary:
The CellTiter-Glo luminescent cell viability assay (Promega) is a homogeneous method to measure the number of viable cells in culture. The end point readout of this assay is based on quantitation of intracellular ATP, an indicator of metabolic activity, using the luciferase reaction. Luciferase catalyzes the oxidation of beetle Luciferin to oxyluciferin and light in the presence of ATP. The luminescent signal is proportional to amount of ATP present.
Using the CellTiter-Glo luminescent cell viability assay, the amount of cellular ATP was measured in the lymphoblastoid cell line with complete culture medium following compound treatment for 24 hours. The assay was performed in opaque white Kalypsys 1536-well plates. In the screen, tetraoctylammonium bromide was used as positive control. Library compounds were measured for their ability to cause acute toxicity in the cell line, as reflected by a decrease in intracellular ATP levels, in a concentration-dependent manner. […] AC50 values were determined from concentration-response data modeled with the standard Hill equation.
qHTS protocol for CellTiter Glo lymphoblastoid cellular assay
[Step] [Parameter] [Value] [Description]
1. Reagent; 5 uL; 2500 lymphoblastoid cells/well
2. Time; 5 hr; 37 C incubation
4. Controls; 23 nL; Tetraoctylammonium bromide 6.4pM to 92 uM
5. Time; 24 hr; 37 C incubation
6. Reagent; 5 uL; CellTiter Glo reagent
7. Time; 30 min; Room Temperature
8. Detection; Luminescence; Viewlux plate reader
Keywords: cell viability, cytotoxicity, lymphoblastoid cell line, luminescence, NTPHTS, NTPHTS_NCGC, NIEHS, DSSTox, MLSMR, MLSCN, NIH Roadmap, qHTS, NCGC
% is set by controls: 0 for no effect and ±100 for the full control effect; potency is the fitted concentration of half-maximal effect.

Row | Compound | activity change, negative = cytotoxicity | Potency
1 | Nc1ccc(S(=O)(=O)Nc2nccs2)cc1 | -27.2% (inactive) | –
2 | CCCCCCCCCCCCOS(=O)(=O)O | – | inactive
3 | CCCCOC(=O)c1ccc(O)cc1 | 0.847% (inactive) | –
4 | O=C1c2c(O)cccc2Cc2cccc(O)c21 | -8.3% (inactive) | –
5 | Cc1c(O)cccc1C(=O)N[C@@H](CSc1ccccc1)[C@H](O)CN1C[C@H]2CCCC[C@H]2C[C@H]1C(=O)NC(C)(C)C | – | 50.1 µM (active)
6 | CC1(C)[C@@H]2CC[C@@]1(C)C(=O)C2 | 1.3% (inactive) | –
7 | NCCNCCNCCNCCN | -19.5% (inactive) | –
8 | C[C@]12C[C@H](O)[C@H]3[C@@H](CCC4=CC(=O)CC[C@@]43C)[C@@H]1CC[C@@H]2C(=O)CO | -20.8% (inactive) | –
9 | CC12CCC(CC1)C(C)(C)O2 | -5.85% (inactive) | –
10 | Cc1cc2nc3c(=O)[nH]c(=O)nc-3n(C[C@H](O)[C@H](O)[C@H](O)CO)c2cc1C | 0.424% (inactive) | –
11 | NCCNCCNCCN | -13.3% (inactive) | –
12 | Cc1cc(CC(=O)O)n(C)c1C(=O)c1ccc(Cl)cc1 | -0.581% (inactive) | –
13 | [Cl][In]([Cl])[Cl] | -13.3% (inactive) | –
14 | Oc1cccc(O)c1 | -18.3% (inactive) | –
15 | NC(=O)c1ncn([C@@H]2O[C@H](CO)[C@@H](O)[C@H]2O)n1 | -25.1% (inactive) | –
16 | COc1ccccc1O | – | inactive
